The list is not random: actives were taken first. Their share in the collection is about 18%.
Gal4-VP16 FLuc: inhibits Gal4-VP16 luciferase reporter, ROR gamma counter-screen | Drosophila S2 Gal4-VP16 UAS-luciferase, luminescence, 20 h | AID 2546 | Potency, µM (series often up to 53.6 µM), for inactives: at the top dose activity, negative = inhibition, hits mostly inhibitors | 310,000 tested, 3.5% active;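 also: Gal4-VP16 expression switched on by copper sulfate through the metallothionein promoter; potency is read from the fitted curve at half-maximal effect; nearly all actives have a fitted effect of over 50% in size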
DT40 TDP1 CPT: growth inhibition of DT40 Tdp1-/-;hTDP1 cells with camptothecin (screen for TDP1 inhibitors) | chicken DT40 Tdp1-/-;hTDP1 cells + 20 nM CPT, ATP luminescence, 48 h | Potency, µM (highest dose often 46.2 µM), without a hit: at the highest dose activity change, negative = growth inhibition, usual class: inhibitors | 420,000 tested, 12% active; also: potency is read from the fitted curve at half-maximal effect; nearly all actives have a fitted effect of over 55% in size
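Cell growth measured by CellTiter-Glo luminescence after a minimum 48 h, 37 C compound exposure with 20 nM CPT in Tdp1-knockout DT40 cells stably expressing hTDP1, seeded 400/well; qHTS titration format.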
IL-1B inflam inh: blocks inflammasome-driven IL-1 beta release. THP-1 LPS/ATP IL-1B secretion, AlphaLISA, 16 h; active compounds read low. 360,000 tested, 4.7% active. activity change, % at 57.5 µM; in the data active = activity change below about -50%; inconclusive = mostly about -30% to -49%
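THP-1 cells pretreated 1 hr with compounds (up to 57.5 uM final), then stimulated with LPS (250 ng/mL final) plus ATP (1.25 mM final); secreted IL-1B measured by AlphaLISA after 16 hr, decreased signal indicating inhibition.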
LDHA inh: blocks human lactate dehydrogenase A. P00338. purified LDHA, NADH/diaphorase-resazurin fluorescence; active compounds read low. activity change, % (values are at about 110 or 230 µM). 480,000 tested, 0.15% active. AID 1347041; in the data active = activity change below about -30%; inconclusive = mostly about -25% to -30%;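 also: plate controls were DMSO wells for no effect and wells without enzyme for full effect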
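Human LDH5 at 2 nM final in Tris HCl pH 7.4 with 0.06 mM NADH and 0.2 mM pyruvate, reacted 5 minutes at room temperature. Remaining NADH coupled via diaphorase/resazurin; resorufin fluorescence read at 0 and 20 minutes, normalized to enzyme-free and DMSO wells.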
DT40 TDP1 no CPT: qHTS for Inhibitors of human tyrosyl-DNA phosphodiesterase 1 (TDP1): qHTS in cells in absence of CPT. DT40 Tdp1-/- hTDP1 cells, no CPT, ATP luminescence, 48 h. Potency, µM (series often up to 46.2 µM), without a hit: at the highest dose activity change, negative = growth inhibition, actives largely listed as inhibitors. 420,000 tested, 15% active. AID 686978, 2013; also: potency is read from the fitted curve at half-maximal effect; nearly all actives have a fitted effect of over 55% in size
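Cells were dispensed at 400 per well, compounds added by pin tool, plates incubated ≥48 hr at 37 °C, then CellTiter-Glo added for 30 min at room temperature before luminescence reading. Line: DT40 Tdp1-/- complemented with hTDP1; camptothecin omitted.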
RORgamma inh: blocks mouse ROR gamma transcriptional activity | Drosophila S2 Gal4-RORgamma UAS-luciferase reporter, 20 h | Potency, µM (titrated, usually from 53.6 µM), inactives show top-dose activity change, negative = inhibition, most hits filed as inhibitors | 310,000 tested, 5.4% active | AID 2551; also: potency is read from the fitted curve at half-maximal effect; nearly all actives have a fitted effect of over 60% in size
Target sequence (P51450 whole entry, looked up, the tested form may be a part): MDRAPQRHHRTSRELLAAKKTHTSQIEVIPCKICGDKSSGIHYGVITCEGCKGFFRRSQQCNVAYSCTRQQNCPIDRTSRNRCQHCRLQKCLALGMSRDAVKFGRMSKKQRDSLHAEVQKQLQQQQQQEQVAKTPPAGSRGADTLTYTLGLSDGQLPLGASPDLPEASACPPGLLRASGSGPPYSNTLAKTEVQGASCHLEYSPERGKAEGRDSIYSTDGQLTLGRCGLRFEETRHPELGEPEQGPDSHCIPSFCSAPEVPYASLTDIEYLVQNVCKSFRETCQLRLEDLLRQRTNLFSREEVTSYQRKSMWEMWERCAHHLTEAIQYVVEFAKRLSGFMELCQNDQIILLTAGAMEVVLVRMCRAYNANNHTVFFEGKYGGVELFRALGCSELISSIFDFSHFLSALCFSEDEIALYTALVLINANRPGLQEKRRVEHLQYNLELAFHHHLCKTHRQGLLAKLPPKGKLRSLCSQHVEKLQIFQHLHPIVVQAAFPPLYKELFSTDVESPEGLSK
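A Gal4/UAS one-hybrid system in insect cells: metallothionein-promoter Gal4–ROR gamma fusion plus Photinus luciferase reporter. Copper sulfate 700 uM final, 20 hr ambient incubation, luminescent detection after 10 min with reagent.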
The depositor's hits bear a star; u = inconclusive; x = no result shown; ! = not confirmed by another sample; [ ] = dose if it differs, or a comment. Unless noted, calls follow the shape of the dose curve; as a rule, active = well fitted curve in the direction sought with a large enough effect; inconclusive = small, poorly fitted or top-dose-only effect, or another doubt; inactive = no such curve, though single readings can be large; an effect the other way counts as inactive or inconclusive. Unless noted, % is scaled to controls: 0 for no effect and ±100 for the full control effect.

SMILES | Gal4-VP16 FLuc | DT40 TDP1 CPT | IL-1B inflam inh | LDHA inh | DT40 TDP1 no CPT | RORgamma inh
CC(C)Oc1ccc(/C=C(/C#N)C(=O)c2ccccc2F)cc1 | x | x | x | 5 | x | x
Cc1ccc(C2CC(=O)C(C=NCCN3CCN(C(=S)Nc4ccc(F)cc4)CC3)=C(O)C2)cc1 (stereo unspecified) | u | -3% | -4 | -2 | u | 33%
Fc1ccc(/C=N/Nc2nnnn2-c2ccccc2)cc1 | u | 2% | 0 | -7 | -13% | 11µM*
CC(=O)N1CCCc2ccc(NS(=O)(=O)c3ccc(C)c(C)c3)cc21 | u | 12µM*! | 29 | 0 | u | 14%
CCN1c2ccccc2NC2N=C(OC)C(c3ccccc3)C21 (stereo unspecified) | -14% | 12µM* | 43 | 17 | 13µM* | -8%
CCOC(=O)c1cc2cc(NC(=O)c3ccc4c(c3)NC(=O)CS4)ccc2s1 | x | x | x | 15 | x | x
CCCCn1nnnc1C(c1cc2ccccc2o1)N(C)Cc1ccccc1 (stereo unspecified) | x | u | 16 | 7 | 23µM* | x
C/C(=N\NC(=O)c1ccccc1C)C(C)C | x | x | x | 8 | x | x
COc1cc(CN2CCN(S(=O)(=O)c3ccc(C)cc3)CC2)cc(OC)c1O | x | x | x | 34 | x | x
COc1ccc(C2CC(C(F)(F)F)n3nc(C(=O)O)c(Br)c3N2)cc1 (stereo unspecified) | 12% | 6% | 25 | 1 | -31% | -15%
CCn1c(Nc2ccccc2Cl)nc2ccccc21 | -1% | -20% | -7 | -6 | -26% | -20%
Cc1ccc(S(=O)(=O)NCC(c2ccco2)N2CCc3ccccc3C2)cc1 (stereo unspecified) | x | 23µM* | 2 | 5 | u | x
O=C1CSC(=S)N1Cc1cccnc1 | u | 4.6µM* | -84* | 12 | 4.6µM* | u
Cc1cc(C(=O)CSc2nncs2)c(C)n1-c1ccc2c(c1)OCO2 | u | 21µM* | -69* | -2 | 18µM* | u
CCc1nc2c(cnn2-c2ccc(Cl)cc2)c(=O)n1-c1ccc(OC)cc1 | -1% | u | u | -3 | u | u
O=C(CC1C(=O)NCCN1Cc1ccc(-c2ccccc2)cc1)NCc1ccccc1 (stereo unspecified) | u | u | -57* | 10 | u | u
COc1ccc2c(c1)c1c(c(=O)n(-c3ccc(C)cc3)c(=O)n1CC(=O)N1CCCC1)n2C | x | 16µM* | x | 0 | 21µM* | x
O=S(=O)(NCCc1ncc2ccccn12)c1ccc(Cl)cc1 | x | x | x | 3 | x | x
O=[N+]([O-])c1ccc(NC(=S)NCc2ccc(F)cc2)cc1 | u | u | -100* | -6 | 15µM* | u
O=C(O)CC1CC(=O)OC1=O (stereo unspecified) | x | x | x | 1 | x | x
CC(=O)c1cccc(S(=O)(=O)NC2CCSc3ccccc32)c1 (stereo unspecified) | 5% | u | 36 | -6 | 12µM* | 3%
CC(C)Nc1nc(NCc2ccccc2)c2sccc2n1 | x | 9.2µM* | -101* | -1 | 18µM* | x
C(=C\c1ccccc1)/CN1CCN(C(c2cccs2)c2nnnn2-c2ccc3c(c2)OCCO3)CC1 (stereo unspecified) | x | u | -20 | -2 | 23µM* | x
Cc1ccc(-n2cc(CNCCN3CCOC3=O)c(-c3ccc(F)cc3)n2)cc1 | -11% | 23µM* | -71* | 2 | u | -5%
CCOCCCN(Cc1ccco1)C(=O)c1cc2c(s1)-c1c(C)cccc1OC2 | x | u | x | -3 | 23µM* | x
Cc1csc(N/N=C\c2cccnc2)n1 | 8% | 2.9µM* | 19 | -3 | 5.2µM* | -37%
COc1ccc(/C=C/C(=O)CC(=O)c2cc(Cl)ccc2O)cc1 | x | x | x | -10 | x | x
COc1ccc(NC(=O)c2nc(SC)ncc2Cl)cc1 | -11% | -14% | 2 | -8 | 1% | 5%
CCc1ccc(NC(=O)C(C)OC(=O)c2ccc(NS(=O)(=O)c3ccc(C)c([N+](=O)[O-])c3)cc2)cc1 (stereo unspecified) | -4% | u | -77* | -6 | u | u

Source: PubChem
